Measured values as given in PubChem BioAssay (NCI).
This is part of a sample that, as a whole, favours compounds with a hit. Of some 83,000 tested, about 20% had one in any assay.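 Note: values are percent growth. 100 is the growth of untreated cells, values between 100 and 0 indicate rising inhibition; between -100 and 0 indicates cell death.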 Unmarked numbers belong to inactive results. Calls of active or inactive are those of the source. The calls were made as follows: active = growth percent below 10; inactive = the rest.

test system: SK-OV-3 ovarian; experiment: NCI-60 one-dose screen, 48 h (100 = growth as untreated, 0 = no growth, -100 = all killed); details: 10 µM unless noted

Point of comparison: `N=c1nc(N2CCCCC2)cc(N)n1O`, growth 103%. Against it:
- COC(=O)CSc1ccc(Cl)cc1 — lower, 102%
- COc1ccc(C(=O)N2N=C(c3ccc(F)cc3)CC2c2cn(-c3ccccc3)nc2-c2ccccc2)cc1 (configuration not stated) — lower, 62%
- COc1ccc(/C=C/c2nc(NCCCN(C)C)c3ccccc3n2)cc1 — higher, 121%
- c1ccc(CCn2cccc2)nc1 — higher, 107%
- Nc1cc(C(=O)O)cc(C(=O)O)c1 — lower, 97%
- Fc1ccc(-c2nc(-c3ccc(-c4nc5ccc(F)cc5[nH]4)cc3)no2)cc1 — lower, 39.8%
- N=C(N)c1ccc(NCCNc2ccc(C(=N)N)cc2)cc1 — higher, 133%
- COc1ccc(CC2c3cc(OC)c(OC)cc3CC[N+]2(C)CCC(=O)OCCCCCOC(=O)CC[N+]2(C)CCc3cc(OC)c(OC)cc3C2Cc2ccc(OC)c(OC)c2)cc1OC (configuration not stated) — higher, 110%
- C=CCN(CC#N)CC=C — higher, 116%
- O=C1Nc2ccccc2/C1=C\c1nc(C2CCN(S(=O)(=O)c3ccc(F)cc3)CC2)n2ccccc12 — lower, 57.8%
- COc1ccc(Nc2nc(N)nc3c(=O)[nH]ccc23)cc1 — higher, 107%

For `COc1ccc(C2NC(=O)c3cc4c(cc3N2)OCO4)cc1` (configuration not stated), the growth was -7.72% (active).
With `O=C1OCC2=C1C(c1ccccc1)c1cc3c(cc1N2CCO)OCO3` (configuration not stated) the growth was 6.79% (active).

test system: IGROV1 ovarian; experiment: as above; details: 10 µM unless noted

Point of comparison: `CC(C)c1ccc(-c2cnc3nonc3n2)cc1`, growth 54.4%. Against it:
- N/N=C(\C(=N\N)c1ccccc1)c1ccccc1 — higher, 96.8%
- C=C(C)[C@@H]1CC[C@]2(C(=O)NS(=O)(=O)c3ccccc3)CC[C@]3(C)[C@H](CC[C@@H]4[C@@]5(C)CC[C@H](OC(=O)NS(=O)(=O)c6ccccc6)C(C)(C)[C@@H]5CC[C@]43C)[C@@H]12 — lower, 17.6%
- O=[N+]([O-])c1ccc(N/N=C/c2ccccc2O)nc1 — lower, 18.6%
- CN1C(=O)N(C)C2C1NN=c1s/c(=C\c3ccc(C(F)(F)F)cc3)c(=O)n12 (configuration not stated) — lower, 46.4%
- O=C1C=CN2C(=O)CC=CC2[C@@H]1O (some centres not stated) — higher, 118%
- CCCNCCC(C)=O — higher, 118%
- O=C(Cc1ccc([N+](=O)[O-])cc1)Oc1ccccc1 — higher, 123%
- CN(C)c1ccc(/C=C\c2cccc[n+]2C)cc1 — higher, 68.8%
- COc1cccc(NC(=O)OC(C)C)c1 — higher, 99.7%
- COC(=O)c1ccc2c(c1)nc(-c1ccc(Cl)cc1)n2-c1cc(C(C)(C)C)[nH]n1 — lower, 54.2%
- Cc1ccc(Nc2cc(Cl)c([N+](=O)[O-])cc2[N+](=O)[O-])cc1 — lower, 27.7%
- CCOC(=O)c1cc(C(=O)OCC)c(C)nc1C — higher, 111%
- O=C(Nc1cccc(C2=NCCN2)c1)c1ccc(N=Nc2ccc(C(=O)Nc3cccc(C4=NCCN4)c3)cc2)cc1 — higher, 58.8%
- Cc1c(C(=O)CCl)c(=O)n(-c2ccccc2)n1C — lower, 48.6%
- O=C1/C=C/[C@@H](O)[C@@H]2C[C@@H](O)C[C@H]2/C=C/CCC[C@H]([C@@H](O)CO)O1 — higher, 98.5%
- CC(=O)N1N=C(C2C(=O)N(C)C(=O)N(C)C2=O)CC1c1ccccc1C(=O)O (configuration not stated) — higher, 112%
- Cn1c(=O)c2c(nc(N/N=C/c3ccccc3Cl)n2C)n(C)c1=O — higher, 102%
- O=C1Nc2ccc(Cl)cc2/C1=C\c1c(-c2ccc(F)cc2)nc2ccccn12 — lower, 20.6%
- O=C(O/C(=C/c1ccccc1)C(F)(F)F)c1ccccc1 — higher, 120%
- COC(=O)c1ccc2c(c1)nc(-c1cc3ccccc3[nH]c1=O)n2-c1cc(C(C)(C)C)[nH]n1 — lower, 44.7%
- O=c1c2cc(Br)cc(Br)c2nc(-c2ccc(Cl)cc2)n1/N=C/c1cccc(F)c1 — lower, 33.1%
- CCOC(=O)Nc1ccc2nc(N3CCCCCC3)sc2c1 — lower, 49.8%
- COC(=O)CSc1ccc(Cl)cc1 — higher, 93.9%
- COc1ccc(C(=O)N2N=C(c3ccc(F)cc3)CC2c2cn(-c3ccccc3)nc2-c2ccccc2)cc1 (configuration not stated) — higher, 85%
- N=c1nc(N2CCCCC2)cc(N)n1O — higher, 118%
- COc1ccc(C2NC(=O)c3cc4c(cc3N2)OCO4)cc1 (configuration not stated) — lower, 42.8%

With `COc1ccc(N=C2CSc3nnc(-c4cc(F)c(Cl)cc4Cl)n3N2)cc1` the growth was -45.1% (active).
